PubChem BioAssay AID652054 (National Center for Advancing Translational Sciences (NCATS), 2013)
Hit rate of the full screen: of about 360,000 compounds, about 9,100 (2.5%) were called active. Another 4% or so got no clear call; they are omitted. Rule as the data show it: active = max response below about -50%; inconclusive = no clear call, values can overlap the other calls; inactive = above that. Only a selection was taken, and actives are over-represented in it overall.

target: D(3) dopamine receptor (Homo sapiens) (UniProt P35462); experiment: qHTS of D3 Dopamine Receptor Antagonist: qHTS; settings: D3R cells, DiscoveRx beta-arrestin luminescence, antagonist mode; stronger effect = lower value
Summary of the method: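 Cells plated overnight at 1500 cells/well, then exposed to library compounds with dopamine controls for 90 minutes at 37 degrees C. DiscoveRx reagent added for 30–60 minutes at room temperature; luminescence read, quantitative HTS format.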
% is scaled to controls: 0 for no effect and ±100 for the full control effect.

Chain of D(3) dopamine receptor (Homo sapiens) (P35462 whole entry, looked up): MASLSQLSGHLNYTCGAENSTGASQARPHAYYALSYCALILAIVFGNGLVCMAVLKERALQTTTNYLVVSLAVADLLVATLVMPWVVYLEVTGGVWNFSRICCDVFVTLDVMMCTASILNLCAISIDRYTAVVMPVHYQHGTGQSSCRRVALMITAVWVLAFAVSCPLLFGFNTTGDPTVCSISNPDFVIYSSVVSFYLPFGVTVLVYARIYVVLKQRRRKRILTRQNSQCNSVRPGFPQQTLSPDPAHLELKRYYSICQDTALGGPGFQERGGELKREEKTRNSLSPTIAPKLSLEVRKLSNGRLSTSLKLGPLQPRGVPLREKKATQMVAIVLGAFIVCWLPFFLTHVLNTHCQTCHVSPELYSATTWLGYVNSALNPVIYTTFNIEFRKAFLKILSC

Max response, negative = inhibition, active:
Oc1ccccc1CN1CCN(C(c2ccccc2)c2ccccc2)CC1 -76.9%
COc1ccc(-c2ccc(C(=O)NCCN3CCOCC3)c3occc23)c(C)c1 -78.2%
COc1ccc(NC(=O)c2sccc2SCC#N)cc1 -82.3%
COC(=O)C1=C(C)NC2=C(C(=O)c3ccccc32)C1c1ccc(-c2ccc(C(=O)O)cc2)o1 (centres undefined) -75.7%
O=c1[nH][nH]c(C(F)(F)F)c1C=NCc1ccccc1Cl -70.6%
Cc1cc(=O)[nH]c(SCC(N)=O)c1C#N -50.3%
Cc1ccc2c(c1)C1CN(C)CCC1N2S(=O)(=O)c1cccc(F)c1 (centres undefined) -54.7%
COc1c(O)ccc2c1CN1CCc3cc4c(cc3C1C2)OCO4 (centres undefined) -123%

Max response, negative = inhibition, inactive:
CCC(=O)c1ccc(OCC(O)CN2C(=O)NC(C)(C)C2=O)cc1 (centres undefined) 0%
CCCC/C=C/c1cccc2nncn12 11.2%
OC[C@@H]1CN(Cc2cccs2)C[C@H](n2cnc3c(NC4CCCC4)ncnc32)O1 18.9%
CCCCN(C=O)c1c(CC)nc2c(OCc3ccccc3C(=O)OC)cccn12 -3.94%
Cc1ccc(S(=O)(=O)N2C[C@H]3n4c(=O)ccc(=O)n4C[C@H](OC(=O)NC4CCCC4)[C@@]3(O)C2)cc1 10.7%
COc1cc(CCN=Cc2ccccc2O)c([N+](=O)[O-])cc1OC 2.41%
CC(=O)N(C1=C(Cl)C(=O)c2ccccc2C1=O)c1ccc(C(=O)O)cc1 -17.6%
Cc1nc(C(F)(F)F)ccc1C(=O)N1CCC1(C)C(=O)NS(=O)(=O)c1ccccc1 (centres undefined) 25.3%
O=C(Nc1ccc(OCCO)cc1)c1csc([C@H]2C[C@H](O)[C@@H](CO)O2)n1 -7.51%
OCCN1CCN(C(=S)c2ccc(-c3ccccc3)cc2)CC1 -6.47%
COc1ccc(C(C(=O)NCc2ccccc2)n2c(=O)c(-c3ccccc3)nc3ccccc32)cc1 (centres undefined) -3.74%
Cc1ccccc1OS(=O)(=O)c1cccc([N+](=O)[O-])c1 -14.2%
COC(=O)COc1ccc(S(=O)(=O)N2CCOCC2)cc1 20.2%
CCC(C(=O)Nc1c(C)cccc1C)n1c(-c2cc(C)cs2)nc2ccccc21 (centres undefined) -4.88%
COc1ccc(-c2cc(NC=O)c3ncc(-c4cc(OC)c(OC)c(OC)c4)n3c2)c(OC)c1 36.6%
COc1ccc(-c2ccc(C(=O)NC(C)C)c3occc23)c(C)c1 19.9%
CCOC(=O)C1CCN(C(=O)Nc2ccc(Cl)cc2)CC1 0%
COc1ccccc1CN1CCCC(N2CCN(c3ccc(F)cc3)CC2)C1 (centres undefined) 4.28%
CCCCC[C@H](C)N1C[C@@H](COCc2ccccc2)Oc2cc(N3CCC[C@@H]3CO)ccc2S1(=O)=O 8.76%
COc1ccccc1NC(=O)[C@H](COCc1ccccc1)NC(=O)OC(C)(C)C 13.5%
CCOC(=O)[C@]12CCCC=C1N(CCC1=CCCCC1)C(=O)[C@H](CC(=O)N1CCSCC1)C2 21.2%
O=S(=O)(c1ccc(Cl)cc1)c1nc(-c2ccccc2F)oc1NCCN1CCOCC1 -10.5%
COC(=O)c1ccc2nc(-c3ccc(OC)c(OC)c3)c(Cc3ccccc3)n2c1 1.12%
COc1ccccc1CN1CCN(Cc2cc(OC)c(OC)cc2OC)CC1 -21.9%
CCOC(=O)N1CCN(C(=O)C[C@@H]2C[C@@]3(C(=O)OC)CCCCC=C3N(CCC3=CCCCC3)C2=O)CC1 18.8%
O=C(c1ccco1)N1CCN(CCOc2ccccc2)CC1 -16.8%
Cc1ccc(F)c(S(=O)(=O)NC(=O)C2(C)CCN2C(=O)CCc2cccs2)c1 (centres undefined) -4.74%
NC(c1ccccc1)c1csc(NC(=O)Nc2cccc(C(F)(F)F)c2)n1 (centres undefined) 18.1%
O=C(Nc1ccc(F)c([N+](=O)[O-])c1)C1CC(=O)N(Cc2ccccc2)C1 (centres undefined) 16.3%
O=C(NC(=O)c1ccccc1)Nc1ccccc1O -13.1%
O=S1(=O)C[C@@H](N2CCN(CCO)CC2)[C@H](COCc2ccccc2)N1 1.72%
CC1(C(=O)NS(=O)(=O)C2CC2)CCCN(C(=O)CSc2ccccc2)C1 (centres undefined) 0%
COc1ccc(C(NC(=O)C2CCN(CCCc3ccccc3)CC2)c2cccs2)cc1 (centres undefined) -15.9%
CCOC(=O)[C@]12CCC=C1N(Cc1cccc3ccccc13)C(=O)[C@H](CC(=O)NCc1cccc(C(F)(F)F)c1)C2 7.1%
CCOC(=O)C(NC(C)=O)C(=O)Nc1ccc(OC)cc1 (centres undefined) -11.9%
CC(C)(C)c1ccc(C(=O)N2CCC(C(=O)N3CCCCC3)CC2)cc1 7.98%
